{
  "source": "PubChem BioAssay AID431",
  "about": "(Sanford-Burnham Center for Chemical Genomics, 2006)",
  "note": "Screen size: about 63,000 compounds; about 1,100 (1.7%) were called active. The entries come from a sample that favours actives as a whole. Entries with a potency or affinity are not part of this list. Values without a mark were called inactive.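 Rule for the calls: active = compounds whose percent cytotoxicity in the single-dose primary screen, scaled between solvent and toxic-drug controls, exceeds 50; inactive = the rest.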",
  "data": [
    {"assay": "cytotoxicity in KRAS-transformed pancreatic duct cells, primary screen, cell-based, fluorescence, HTS (AID 431);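 note: 0% = DMSO solvent wells and 100% = doxorubicin-treated wells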", "conditions": "HPDE-C7K KRASV12 cells, Alamar Blue viability, 48 h; at 10 µM; stronger effect = higher value", "values": [
      {"smiles": "CCCCn1c(O)c(C(CC)=Nc2cccc(C(=O)O)c2)c(=O)[nH]c1=O", "cytotoxicity": "-13.6%"},
      {"smiles": "CCCCCn1c(=O)c(C(=O)NCc2ccncc2)c(O)c2ccccc21", "cytotoxicity": "33.3%"},
      {"smiles": "C=Cn1ccnc1P(=S)(c1c(C)nn(-c2ccccc2)c1C)c1nccn1C=C", "cytotoxicity": "8.8%"},
      {"smiles": "O=C1CN=C(c2ccccc2)c2oc3ccc(Br)cc3c2N1", "cytotoxicity": "-15.6%"},
      {"smiles": "CC(=NCCCN1CCCCC1)c1c(O)n(Cc2ccccc2)c(=O)[nH]c1=O", "cytotoxicity": "9.4%"},
      {"smiles": "CC(=O)CC(C)(C)n1c[n+](C)nn1", "cytotoxicity": "18.4%"},
      {"smiles": "O=P(/C(=N/O)N1CCCCC1)(N1CCOCC1)N1CCOCC1", "cytotoxicity": "-3.8%"},
      {"smiles": "CCCCn1c(O)c(C=NCCCN(CC)CC)c(=O)[nH]c1=O", "cytotoxicity": "6.9%"},
      {"smiles": "Cc1oc(-c2ccc(Cl)cc2)nc1CS(=O)CC(=O)N1CCC2(CC1)OCCO2", "note": "(stereo unspecified)", "cytotoxicity": "-19.8%"},
      {"smiles": "CC(C)C(=O)N1CCN(CCN=Cc2c(O)n(C)c(=O)n(C)c2=O)CC1", "cytotoxicity": "0.5%"},
      {"smiles": "CCCCCn1c(=O)c(C(=O)NCc2ccccn2)c(O)c2ccccc21", "cytotoxicity": "8.3%"},
      {"smiles": "CCCCCn1c(=O)c(C(=O)Nc2ccncc2)c(O)c2ccccc21", "cytotoxicity": "73.1% (active)"},
      {"smiles": "COc1cccc(OC)c1C1=NCC(=O)Nc2c1oc1ccc(Br)cc21", "cytotoxicity": "56.7% (active)"},
      {"smiles": "CSc1nnc(C2CCNCC2)n1C", "cytotoxicity": "-11.4%"},
      {"smiles": "O=c1[nH]c(=O)n(C2CCCCCC2)c(O)c1C=NCCCN1CCOCC1", "cytotoxicity": "-13.6%"},
      {"smiles": "O=C1NC(=O)C(CCc2ccncc2)(C2CCCCC2)C(=O)N1", "cytotoxicity": "-0.4%"},
      {"smiles": "O=C(Nc1ccc(OC(=O)N2CCCC2)cc1)N1CCOCC1", "cytotoxicity": "-8.6%"},
      {"smiles": "COc1ccc(C2NCc3ccc4c(c3-n3cccc32)OCO4)cc1OC", "note": "(stereo unspecified)", "cytotoxicity": "3.2%"},
      {"smiles": "CCCCn1c(=O)c(C(=O)Nc2cnccn2)c(O)c2ccccc21", "cytotoxicity": "51.5% (active)"},
      {"smiles": "c1ccc2c(CCNCc3ccc4c(c3)OCO4)c[nH]c2c1", "cytotoxicity": "23.6%"},
      {"smiles": "CCOC(=O)c1ccc(N2C(=O)CC(N3CCC(C#N)(c4ccccc4)CC3)C2=O)cc1", "note": "(stereo unspecified)", "cytotoxicity": "-11.3%"},
      {"smiles": "CCN(CC)C(=O)c1ccc(NC(=O)Cn2nc(C)c3ccccc3c2=O)cc1", "cytotoxicity": "-7.8%"},
      {"smiles": "Cc1ccc2c(c1)CC1(CN2C)C(=O)NC(=O)N(CCC2=CCCCC2)C1=O", "note": "(stereo unspecified)", "cytotoxicity": "5.2%"},
      {"smiles": "O=C1NC(=O)C2(Cc3ccccc3N3CCCC32)C(=O)N1c1ccccc1", "note": "(stereo unspecified)", "cytotoxicity": "-2.3%"},
      {"smiles": "C[C@@]1(CO)[C@H](O)CC[C@@]2(C)[C@H]1CC[C@H]1C[C@@H]3C[C@@]12CC[C@]3(O)CO", "cytotoxicity": "69.7% (active)"},
      {"smiles": "OC1(c2ccccc2F)CC2CCC(C1)N2CCN1CCOCC1", "note": "(stereo unspecified)", "cytotoxicity": "-1.8%"},
      {"smiles": "O=C(NCC(c1cccnc1)N1CCOCC1)Oc1ccccc1", "note": "(stereo unspecified)", "cytotoxicity": "2.6%"},
      {"smiles": "CCCCn1c(=O)c(C(=O)Nc2ccccc2S(N)(=O)=O)c(O)c2ccccc21", "cytotoxicity": "-11.7%"},
      {"smiles": "COC(=O)c1ccc(COc2cc(C)cc3oc(=O)c4c(c23)CCCC4)o1", "cytotoxicity": "4.3%"},
      {"smiles": "COc1ccc(C2NCc3ccc4c(c3-n3cccc32)OCO4)cc1O", "note": "(stereo unspecified)", "cytotoxicity": "59.8% (active)"},
      {"smiles": "CC(C)CC1C(C#N)=C(N)Oc2c1c(=O)oc1ccccc21", "note": "(stereo unspecified)", "cytotoxicity": "8.9%"},
      {"smiles": "O=c1c(C=NCCN2CCNCC2)c(O)n(C2CCCCC2)c(=O)n1C1CCCCC1", "cytotoxicity": "95.1% (active)"},
      {"smiles": "Cc1ccc2c(c1)C1CN(C)CCC1N2C(=O)c1ccco1", "note": "(stereo unspecified)", "cytotoxicity": "2.2%"},
      {"smiles": "CCCCCCn1c(=O)c(C(=O)Nc2ccncc2)c(O)c2ccccc21", "cytotoxicity": "46.4%"},
      {"smiles": "c1cc2n(c1)-c1c(ccc3c1OCO3)CNC2c1ccc2c(c1)OCO2", "note": "(stereo unspecified)", "cytotoxicity": "27.4%"},
      {"smiles": "O=c1[nH]c(=O)n(Cc2ccccc2)c(O)c1C=NCCN1CCNCC1", "cytotoxicity": "-15%"}
    ]}
  ]
}
